Screening data from PubChem BioAssay.
This is a sample that favours compounds with a hit; in the whole collection about 4.8% have one here.
Mdm2-MdmX inh: inhibitors of human Mdm2-MdmX association, primary screen, cell-based, luminescence, split luciferase, SaOS-2, uHTS; 330,000 tested, 3% active; inhibition, % at 8 µM; AID 485346, 2010; Protein Mdm4 (Homo sapiens) + E3 ubiquitin-protein ligase Mdm2 (Homo sapiens), …; SaOS-2 split-luciferase Mdm2/MdmX complementation;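 active means inhibition of at least 50% at 8 µM in the primary screen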
Target sequence (O15151 whole entry, looked up): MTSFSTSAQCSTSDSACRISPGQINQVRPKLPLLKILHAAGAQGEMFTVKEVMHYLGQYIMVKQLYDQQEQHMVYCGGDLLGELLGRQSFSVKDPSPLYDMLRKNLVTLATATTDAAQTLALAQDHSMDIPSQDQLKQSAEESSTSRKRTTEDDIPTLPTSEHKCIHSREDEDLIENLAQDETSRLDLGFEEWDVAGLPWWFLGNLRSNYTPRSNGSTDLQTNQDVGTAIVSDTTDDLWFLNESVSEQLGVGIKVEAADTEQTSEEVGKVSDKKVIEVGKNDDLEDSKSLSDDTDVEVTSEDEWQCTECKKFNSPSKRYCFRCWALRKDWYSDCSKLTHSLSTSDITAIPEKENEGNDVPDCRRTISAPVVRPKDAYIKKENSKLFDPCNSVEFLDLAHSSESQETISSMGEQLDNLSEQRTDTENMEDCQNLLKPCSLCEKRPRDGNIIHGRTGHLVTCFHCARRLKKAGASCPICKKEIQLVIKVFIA
Target sequence (Q00987 whole entry, looked up): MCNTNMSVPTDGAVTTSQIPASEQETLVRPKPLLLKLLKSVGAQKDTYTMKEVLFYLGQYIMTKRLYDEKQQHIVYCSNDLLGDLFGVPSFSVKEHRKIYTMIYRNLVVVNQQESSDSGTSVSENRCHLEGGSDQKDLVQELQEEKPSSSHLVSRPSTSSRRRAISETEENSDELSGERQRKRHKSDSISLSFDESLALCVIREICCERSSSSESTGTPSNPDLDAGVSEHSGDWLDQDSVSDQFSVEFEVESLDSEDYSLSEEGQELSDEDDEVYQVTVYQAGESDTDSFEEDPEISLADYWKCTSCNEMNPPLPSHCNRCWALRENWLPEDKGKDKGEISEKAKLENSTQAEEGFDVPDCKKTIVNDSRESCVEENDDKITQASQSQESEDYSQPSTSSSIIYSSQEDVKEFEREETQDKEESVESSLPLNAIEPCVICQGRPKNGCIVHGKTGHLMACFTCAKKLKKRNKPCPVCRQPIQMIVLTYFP
CSC inhib: cancer stem cell viability inhibitors, primary screen, luminescence; cancer stem cell-like cells viability; 300,000 tested, 1.1% active; AID 2717, 2010; inhibition, % at 7.5 µM; in the data active means inhibition above about 75%; inconclusive means no clear call, values can overlap the other calls; tested in HMLE shEcad cells
MPTP inh: mitochondrial permeability transition pore inhibitors, primary screen, biochemical, isolated mouse mitochondria, absorbance | AID 602449, 2012 | 360,000 tested, 1.4% active | inhibition, % at 10 µM | Ca2+ swelling absorbance, 30 min;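 active means inhibition of 50% or more, scaled per plate between neutral and stimulator controls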;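 further: 0% = DMSO wells given calcium and 100% = 1 mM EGTA wells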
Calb FLC: C. albicans growth inhibition with fluconazole, primary screen, CaCi-2 strain, Alamar Blue fluorescence. C. albicans CaCi-2 (fluconazole-resistant clinical isolate) + fluconazole, 48 h. growth inhibition, % (test concentration not listed). 300,000 tested, 0.57% active. AID 1979, 2009;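 active means growth inhibition above about 58% in most replicates, limit read from the data, passing the limit was not always enough; inconclusive means exactly half the replicates above a set limit; inactive means most replicates below a set limit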;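 further: all wells also contain fluconazole at 8 µg/ml as a sub-toxic cotreatment; 0% = median of DMSO wells and 100% = median of geldanamycin control wells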
Beta cell apopt: inhibitors of cytokine-induced beta cell apoptosis, primary screen, luminescence | 300,000 tested, 0.8% active | protection from apoptosis, % (concentration not given with the values) | INS-1E cytokine-induced death, ATP luminescence, 48 h; percent of positive-control rescue, neutral wells zero;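 active means Every replicate reaches about 75%, or at least half do and their mean reaches it too, limit read from the data; inconclusive means At least half of replicates reach the limit but their mean does not; inactive means Under half of replicates reach the limit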;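 further: 0% = cytokine-treated negative control wells and 100% = positive control rescue; higher means more ATP so stronger rescue from cytokine killing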
Mdm2-MdmX conf: Mdm2-MdmX complex disruptors, retested hits, confirmation, luminescence, single concentration. shares compounds with Mdm2-MdmX inh. Mdm2-MdmX binding, luminescent assay. inhibition, % at 8 µM. 10,000 tested, 55% active; in the data active means inhibition above about 40%
FLuc counter: full-length luciferase signal inhibition, confirmation, counter-screen for Mdm2/MdmX interaction inhibitor project, cell-based, single concentration, SaOS-2 | shares compounds with Mdm2-MdmX inh | SaOS-2 full-length luciferase counterscreen, luminescence | 6,200 tested, 77% active | inhibition, % at 8 µM;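 active means mean inhibition at 8 µM reaching about 37%, which flags the compound as non-specific, limit read from the data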;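 further: p53-null SaOS-2 cells with luciferase driven by a doxycycline-inducible promoter; compound on cells about two nights before reading with doxycycline added after day one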
Numbers without * were called inactive; ? = inconclusive; nt = not tested or not shown.

SMILES | Mdm2-MdmX inh | CSC inhib | MPTP inh | Calb FLC | Beta cell apopt | Mdm2-MdmX conf | FLuc counter
Cc1nn(Cc2ccc(Cl)cc2Cl)c(C)c1NC(=O)c1ccc(COc2cc(Cl)ccc2Cl)o1 | 58* | 4 | 2 | 8 | 7 | -4 | nt
CN1CCN(c2ccc(Cl)cc2NC(=O)c2ccc(S(=O)(=O)N3CCCCCC3)cc2)CC1 | 67* | 30 | 2 | 16 | -5 | 39 | 72*
N#Cc1ccccc1OCC(=O)N(Cc1nnc(-c2ccccc2Cl)o1)C1CC1 | 3 | -10 | -1 | 1 | nt | nt | nt
CCSc1nc2ccccc2n1C(=O)/C=C/c1ccc(OC)c(OC)c1 | 100* | 9 | 1 | ? | -1 | 99* | 54*
CCc1ccc(NC(=O)CS(=O)CC(=O)Nc2ccc(-n3cnnn3)c(C)c2)cc1 (stereo not drawn) | -2 | -7 | -1 | 8 | nt | nt | nt
N=c1c2c(ncn1Cc1ccco1)Oc1ccc3ccccc3c1C2c1ccccc1 (stereo not drawn) | 86* | 102* | 7 | -5 | nt | 56* | 49*
O=C(N/N=C/c1ccc(O)cc1O)c1ccc(NC(=O)C2CCCCC2)cc1 | 68* | -4 | -2 | -2 | ? | 54* | 38*
Nc1ncc([N+](=O)[O-])c(N2CCCCCC2)n1 | 75* | -5 | 0 | -10 | -26 | 73* | 49*
CC(=O)c1c(C)oc2ccc(N(C(C)=O)S(=O)(=O)c3cccc4cccnc34)cc12 | 34 | 4 | 3 | -6 | 104* | nt | nt
c1ccc(C2[C@H]3CN(CC4CCCCC4)[C@H](c4ccccc4)C34CC2(c2cccnc2)C4)cc1 (stereo partly drawn) | 19 | 10 | -1 | 2 | 3 | nt | nt
CC(=O)Nc1ccc(S(=O)(=O)N2c3ccccc3C(C)=CC2(C)C)cc1 | 74* | 47 | 0 | -11 | 22 | 60* | 94*
CC(=O)NC1C(=O)N(CCc2ccccc2)c2ccc(Br)cc21 (stereo not drawn) | nt | nt | -2 | nt | nt | nt | nt
CC(C)CC(=O)NC(Nc1ccccc1F)C(Cl)(Cl)Cl (stereo not drawn) | 1 | 8 | -5 | -19 | -4 | nt | nt
CSc1nnc(NC(=O)c2nc(S(=O)(=O)Cc3cccc(C)c3)ncc2Cl)s1 | 100* | 110* | -2 | 6 | -29 | 92* | 50*
N/C(=N\OC(=O)c1ccc(Cl)cc1Cl)c1ccccn1 | 52* | 18 | 1 | 26 | 110* | 38 | 53*
O=C(Nc1ccc(N2CCCCC2)cc1)c1ccccn1 | 81* | -4 | -1 | 8 | 47 | 84* | 28
Cc1c(NC(=O)C(C)OC(=O)CCOc2ccccc2)c(=O)n(-c2ccccc2)n1C (stereo not drawn) | -1 | -5 | 0 | -4 | -3 | nt | nt
CN(C)c1ccc(S(=O)(=O)N2CCCCC2)cc1NC(=O)CCNC(=O)c1ccco1 | 17 | nt | 0 | nt | -7 | nt | nt
CCOc1cc(S(=O)(=O)n2ccc(C)n2)ccc1Br | 81* | 5 | -2 | -25 | nt | -2 | nt
Cc1cccc(N2CCN(C(C(=O)NCc3ccccc3)c3ccc(F)cc3)CC2)c1C (stereo not drawn) | nt | nt | 5 | nt | nt | nt | nt
COc1ccc(CCn2c(NN)nc3c2c(=O)[nH]c(=O)n3C)cc1 | 57* | 30 | 3 | 1 | 3 | 50* | 67*
c1ccc(CCc2nn3c(-c4ccncc4)nnc3s2)cc1 | 69* | nt | 0 | -24 | nt | 59* | 34
COc1ccc(/C=C/C(=O)Nc2ccccc2C(=O)O)cc1OC | 62* | 15 | 0 | nt | nt | 76* | 131*
CCc1nc2c(OCc3ccc(Cl)cc3)cccn2c1N(C)C(=O)c1ccncc1 | nt | nt | -1 | nt | nt | nt | nt
O=C(COc1ccc(/C=N/NC(=O)c2cc3ccccc3o2)cc1Br)Nc1ccccc1 | 95* | 99* | 3 | 2 | -4 | -83 | nt
SMILES | Mdm2-MdmX inh | CSC inhib | MPTP inh | Calb FLC | Beta cell apopt | Mdm2-MdmX conf | FLuc counter
Cc1ccc(/C=C2/NC(=O)N(Cc3ccccc3)C2=O)s1 | -45 | -9 | 0 | -28 | -2 | nt | nt
Cc1ccc(-c2nc(C(=O)NCCCN(C)C)cc3c2[nH]c2ccccc23)cc1 | 66* | 10 | 0 | 1 | 21 | 27 | nt
Cc1cccc(C(=O)N(C(=O)c2cccc(C)c2)N(C)C)c1 | nt | nt | 0 | nt | nt | nt | nt
Cc1nn(Cc2ccccc2Cl)c(C)c1C(=O)NCc1ccco1 | -37 | 7 | -3 | 4 | 1 | nt | nt
COc1ccc(-n2c(C)c(C(C)=O)c3cc(O)ccc32)cc1 | 93* | nt | 0 | 4 | nt | 83* | 54*
CCOc1ccc(N(CC(=O)Nc2ccccc2OC)S(=O)(=O)c2ccccc2)cc1 | 58* | 70 | 0 | -6 | 16 | 63* | 79*
COc1ccc(-c2ccccc2[C@H]2[C@@H]3C=CC[C@@H](C)[C@@H]3C(=O)N2Cc2ccccc2)cc1 | 69* | nt | -1 | nt | nt | 22 | nt
COc1cccc2sc3ccc(C#CC4(O)CCCCC4)cc3c(=O)c12 | -107 | -25 | -2 | -20 | -2 | nt | nt
O=c1cc(-c2ccccc2Cl)oc2cccc(O)c12 | 9 | -4 | -1 | 6 | 1 | nt | nt
Cc1cc2c(cc1C)-c1nnnn1C(N1CCCCC1)C(=O)N2 (stereo not drawn) | nt | nt | -1 | nt | nt | nt | nt
CCN(CC)CCNC(=O)c1ccc(NC(=O)c2cccc(S(=O)(=O)N3c4ccccc4CC3C)c2)cc1 (stereo not drawn) | 80* | 22 | 0 | 10 | -5 | 27 | nt
CCC(=O)OCCNc1cc(SCCC(=O)OC)c2nonc2c1[N+](=O)[O-] | 17 | -9 | 0 | -13 | 6 | nt | nt
O=C(CSc1ccc2nnc(-c3ccc(Cl)cc3)n2n1)N1CCCc2ccccc21 | 84* | 0 | 3 | 13 | 45 | 35 | 90*
O=S(=O)(N(Cc1ccccc1)[C@H](CO)Cc1ccccc1)N(Cc1ccccc1)[C@H](CO)Cc1ccccc1 | 36 | nt | 6 | nt | 0 | nt | nt
O=C(c1ccc(F)cc1)C(CN1CCOCC1)c1ccccc1 (stereo not drawn) | 64* | nt | -1 | 3 | nt | 43* | 38*
